Results: ChEMBL document CHEMBL3988442, “University of Dundee, Small-Polar-MMV Screening Library” (2021)
Among all 48,000 compounds or so, about 13,000 (27%) showed an effect of 50% or more. Some of the results follow.

test system: Wolbachia pipientis; test: Anti-Wolbachia Cell-Based Screen; type: functional; design: scale not given: in the data most compounds retested in dose-response had high values; settings: 5 µM

SMILES | Percent Effect [%]
CS(=O)(=O)N1CCC(C(=O)NCCNc2ncccn2)CC1 | -2.901
Cc1cnn(CCNCc2nc(Cc3ccccc3)no2)c1 | -7.265
NC(=O)C(NC(=O)c1cc(Br)c[nH]1)c1ccccc1 (centres undefined) | 0.3716
Cl.O[C@@H]1CN(Cc2cccc(F)c2)CC[C@H]1NCc1ccccn1 | 63.1
Cn1ccnc1CNC1CCCN(Cc2noc(C3CC3)n2)C1 (centres undefined) | -20.64
O=C(Nc1ccc(F)c(Br)c1)N1CCCC1 | 7.891
CC(=O)N1CCN(C(=O)NCCCc2cn[nH]c2C)CC1 | -4.106
Cc1nn(CCO)cc1CN1CCC(N2CCC(O)CC2)CC1 | -2.078
O=C1CCCc2cc(S(=O)(=O)NCc3ccccn3)ccc2N1 | -1.258
COc1cc(N2CCN(Cc3ccsc3)C(CCO)C2)nc(N)n1 (centres undefined) | 10.71
O=C(O)C(F)(F)F.O=C(O)c1c(-c2ccoc2)ncc2c1CCN(C1CCOC1)C2 (centres undefined) | -27.15
COc1cc(-c2nccn2CCn2cccn2)cc2c1OCO2 | -19.98
CC(C)c1ccc(CN2CCC3(CCCN(c4nncs4)C3)C2)cc1.O=C(O)C(F)(F)F (centres undefined) | 37.55
FC(F)(F)c1nc(NC2CCCCC2)c2ccccc2n1 | 111.5
CN(Cc1nc2c(cnn2C)c(=O)[nH]1)Cc1ccccc1Cl | -1.712
CNc1cncc(C2CCCN2C(=O)c2ccc3c(c2)OCCO3)n1 (centres undefined) | 121
O=C(NC1CCN(Cc2ccc(F)cc2)CC1)c1ccc2c(c1)CCC2 | -15.84
Cc1nc2c(c(NCC(c3ccccc3C)N(C)C)n1)CCNC2 (centres undefined) | 96.84
Cc1cc(C(=O)N2CCCC2)ccc1NCCOCC(F)(F)F | -22.68
Cc1cc(NC(=O)CNCc2csc(-c3ncccn3)n2)ccc1Cl | 12.11
Cc1ccc(CNC(=O)NCc2cccnc2N(C)C)s1 | -3.895
CCOCC(=O)N1C[C@@H]2CC[C@H](C1)N(Cc1ccccn1)C2=O | 2.863
CC(C)Nc1nc2c(cc1C(=O)O)CCN(Cc1ccsc1)CC2.O=C(O)C(F)(F)F.O=C(O)C(F)(F)F | 98.93
CC(C)N1CCCC(C(=O)NCCCc2cnn(C)c2)C1 (centres undefined) | -2.763
CC(CNC(=O)Nc1cn[nH]c1)N1CCOCC1 (centres undefined) | 3.391
Cc1cccc(S(=O)(=O)N2C[C@@H]3OCCN(C(C)C)[C@@H]3C2)c1 | -15.31
O=C(c1ccsc1)N1CCC2(CCN2Cc2ccc(F)cc2)C1 (centres undefined) | -0.5147
Cc1ccnc(OC[C@]23COC[C@H]2CN(C(=O)c2ccnn2C)C3)n1 | 78.09
Cn1cnc2c1C(COCc1ccccc1)N(Cc1ccncc1)CC2.O=C(O)C(F)(F)F.O=C(O)C(F)(F)F.O=C(O)C(F)(F)F (centres undefined) | -5.71
